# Experimental data: PubChem BioAssay AID1259343 (VanderVen Lab, College of Veterinary Medicine, Cornell …, 2017)
# The campaign covered roughly 6,200 compounds. About 2,900 (47%) were called active. The set was probably picked from earlier hits. Some of the results follow. A number with no mark means an inactive call. Rule as the data show it: active = inhibition above about 50%; inactive = the rest.
# Test: Mycobacterium tuberculosis growth inhibition, primary screen (AID 1259343)
# Conditions: inhibition: at 10 µM, active compounds read high; outcome: 10 uM
row,Structure (SMILES),inhibition
1,Cc1ccc(Cn2nnc3c(=S)nc[nH]c32)cc1,92.2% (active)
2,Cc1cccc2nc(-c3ccc(C(C)(C)C)cc3)c(NC(C)(C)C)n12,73.6% (active)
3,CC(C)(C)NC(=O)COc1ccc2oc3c(c2c1)CCCC3,31.6%
4,CCOCCCNC(=O)NC(=O)CSc1nnc(Nc2ccc(C)cc2)s1,83% (active)
5,CC(C)(C)n1ncc(NCC2CCCc3ccccc32)c(Cl)c1=O (stereo not drawn),22.4%
6,O=C(CCn1[nH]c(=O)ccc1=O)Nc1nc(-c2ccc(Cl)s2)cs1,49.2%
7,CC1CC1C(=O)NC(C)C12CC3CC(CC(C3)C1)C2 (stereo not drawn),55.2% (active)
8,CCCc1cc(=O)[nH]c(-n2nc(C)cc2NC(=O)c2ccccc2[N+](=O)[O-])n1,101% (active)
9,CC(C)c1cc(=O)[nH]c(-n2nc(-c3cccs3)cc2NC(=O)Cc2ccc(F)cc2)n1,6.65%
10,CCC(=O)c1ccc(OCc2cc(-c3ccccc3)on2)cc1,92.5% (active)
11,O=C1NC(=S)SC1=Cc1c(F)cccc1Cl,83.6% (active)
12,Cc1cccc(-c2ccc(NC(=O)C3CCN(C(=O)c4ccc(F)cc4)CC3)cc2)c1,81.5% (active)
13,Cc1cc(=O)[nH]c(-n2nc(C)cc2NC(=O)C2CC2)n1,100% (active)
14,CCOc1ccc2cc(C(=O)C(C#N)C(=O)c3ccsc3)[nH]c2c1 (stereo not drawn),12.1%
15,Clc1ccc(-n2ncc3c2CCN(Cc2cc4c(cc2Cl)OCO4)C3)cc1,23.9%
16,CCc1c(C)nc(-n2nc(C)cc2NC(=O)c2cc(C(F)(F)F)cc(C(F)(F)F)c2)[nH]c1=O,-3.31%
17,O=S(=O)(Nc1ccc(F)c(Cl)c1)c1ccc(Cl)cc1F,66.8% (active)
18,COc1ccc(CC(=O)Nc2cc(C)nn2-c2nc(C)c(C)c(=O)[nH]2)cc1OC,100% (active)
19,COc1cccc(C(=O)Oc2ccc(C(=O)COC(=O)C3CC(=O)N(C4CCCCC4)C3)cc2)c1 (stereo not drawn),-11.2%
20,Nc1ncc([N+](=O)[O-])c(Sc2nc3ccccc3s2)n1,-52.4%
21,COc1ccc(-c2cc(C(=O)NC3CC3)c(C)n2-c2cccc(OC)c2)cc1,-5.91%
22,CCn1c(O)c(C(C)=Nc2ccnn2C2CCCCC2)c(=O)n(CC)c1=S,100% (active)
23,CCNC(=S)NN=C(C)c1cccs1,101% (active)
24,CC(C)(C)c1nc(CNC(=O)Cc2ccc(Cl)cc2)no1,27.8%

row,Structure (SMILES),inhibition
1,Cc1ccc(OCc2cc(C(=O)NC(C)c3nc(-c4ccccc4)no3)no2)cc1C (stereo not drawn),23%
2,Cc1cc(-c2csc(NC3CCCC3)n2)c(C)n1CC1CCCO1 (stereo not drawn),23.4%
3,O=C(CCl)Nc1cc([N+](=O)[O-])ccc1Cl,71.2% (active)
4,COc1coc(CN2CCCC(CCc3ccccc3C)C2)cc1=O (stereo not drawn),33.7%
5,COc1ccc(S(=O)(=O)Nc2ccc3c(c2)OC(F)(F)O3)cc1,33%
6,COc1ccc2c(c1)OCc1c-2oc2cc(OC)ccc12,81.8% (active)
7,CC(=O)NC(C)C(=O)Nc1cccc(Sc2ccccc2)c1 (stereo not drawn),62.7% (active)
8,Cc1nnc(NC(=O)c2ccc(C(F)(F)F)cc2)o1,101% (active)
9,Cc1nn(-c2ccccc2)c(Cl)c1C(=O)Nc1cccc(C(F)(F)F)c1,38.3%
10,C(=Cc1nc2c(ccc3ccccc32)s1)c1ccc2c(c1)OCCO2,36.3%
11,Cc1nnc2sc(-c3ccccc3NC(=S)NC(=O)c3cc4ccccc4o3)nn12,57.4% (active)
12,O=C(Nc1ccc(I)cc1)Nc1ccc(Cl)c(Cl)c1,-0.68%
13,O=C(C=Cc1ccc2c(c1)OCO2)c1ccc(Cl)cc1Cl,73.5% (active)
14,CCCCCCc1ccc(C(=O)N2CCSC2c2ccncc2)cc1 (stereo not drawn),95.1% (active)
15,O=C(CCl)NCCCCCCCCCNC(=O)CCl,93.8% (active)
16,Cc1ccc(C(=O)N2CCCC(CCc3ccc(F)c(F)c3)C2)cc1O (stereo not drawn),7.31%
17,O=C(NCC(O)COc1cccc(Cl)c1Cl)C1CC1c1ccco1 (stereo not drawn),12.8%
18,CCCc1nc2sc3c(NCCN(C)C)ncnc3c2c2c1CCCC2,-36.3%
19,COc1ccc(CC(N)c2csc(Nc3cccc(OC)n3)n2)cc1 (stereo not drawn),85.1% (active)
20,NC(=O)COc1cccc(CN2CCCSc3ccccc32)c1,35.4%
21,O=c1[nH]c(=S)ccn1-c1nc(-c2ccccc2)sc1-c1ccccc1,21.2%
22,CCOC(=O)CN1C(=O)CSC1=CC#N,26.1%
23,O=C(NCCCCCC(=O)N1CCC(c2ccccc2)CC1)OCc1ccccc1,70.8% (active)
24,c1cc2c(s1)CCN(Cc1nc(-c3ccc4c(c3)OCO4)no1)C2,22.1%
